# This is a sample that favours compounds with a hit; in the whole collection about 19% have one here.
# MARV entry inh: Marburg virus entry inhibition; Potency, µM (series often up to 37.8 µM), for inactives: at the top dose activity change, negative = inhibition, actives largely listed as inhibitors; 300,000 compounds, 1.8% hits; Marburg virus pseudotyped entry inhibition, cell reporter; AID 540276; calls by dose curve; tested in HEK293 cells; note: potency is the fitted concentration of half-maximal effect; % is set by controls: 0 for no effect and ±100 for the full control effect
# Shiga toxin inh: blocks Shiga toxin action in Vero cells; Vero cells, Shiga toxin protein synthesis inhibition reporter; inhibition, % at 38.7 µM; 290,000 compounds, 9.2% hits; AID 2315; in the data active = inhibition mostly above about 28%, no sharp cut-off; inactive = mostly below about 43%; note: 0% is about no effect
# Pf growth 48h: P. falciparum growth inhibition at 48 hours (one generation) | P. falciparum luciferase growth in erythrocytes, 48 h | Potency, µM (titrated, usually from 28.7 µM), inactives show at the top dose activity change, negative = inhibition, hits mostly inhibitors | 310,000 compounds, 5.9% hits | AID 504832; note: potency is the fitted concentration of half-maximal effect; % is set by controls: 0 for no effect and ±100 for the full control effect
#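 Cell-based growth assay: transgenic P. falciparum expressing firefly luciferase, cultured in red cells within RPMI 1640 containing 0.5% w/v Albumax, 24 mM bicarbonate and gentamycin. A drop in luciferase activity indicates inhibition.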
# Cycloheximide cs: affects cycloheximide protein synthesis inhibition readout, counter-screen | 300,000 compounds, 12% hits | max response, % | cell reporter, cycloheximide protein synthesis inhibition counterscreen; in the data active = max response mostly above about 13%, no sharp cut-off; inactive = mostly below about 14%; note: read at 38.3 µM for the half of the compounds with a filed dose; 0% is about no effect
# LASV entry inh: inhibitors of Lassa virus binding or cell entry; Lassa virus pseudotype entry inhibition, cell reporter; AID 540256; 300,000 compounds, 1.2% hits; Potency, µM (doses to about 37.9 µM), without a hit: top-dose activity change, negative = inhibition, actives largely listed as inhibitors; calls by dose curve; tested in HEK293 cells; note: potency is the fitted concentration of half-maximal effect; % is set by controls: 0 for no effect and ±100 for the full control effect; nearly all actives have a fitted effect of over 50% in size
# Pf growth 96h: inhibits malaria parasite growth, 96 h | Potency, µM (titrated, usually from 28.7 µM), inactives show top-dose activity change, negative = inhibition, hits mostly inhibitors | P. falciparum luciferase reporter growth, 96 h | AID 504834 | 320,000 compounds, 6.9% hits; note: potency is the fitted concentration of half-maximal effect; % is set by controls: 0 for no effect and ±100 for the full control effect
#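 Two parasite generations (96 h, 37 C, 5% CO2) of compound exposure in infected erythrocytes (0.05% parasitemia, 2% hematocrit). Luciferase-reporter P. falciparum; decreased luminescence indicates inhibited growth, aimed at apicoplast-acting delayed death.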
# * = called active by the depositor; i = inactive; ? = inconclusive; / = not tested or not shown; [ ] = dose if it differs, or a comment. Unless noted, calls come from the whole dose curve; as a rule, active = well fitted inhibition curve with a large enough effect; inconclusive = small, poorly fitted or top-dose-only effect, or another doubt; inactive = no such curve, though single readings can be large or run the other way.
SMILES,MARV entry inh,Shiga toxin inh,Pf growth 48h,Cycloheximide cs,LASV entry inh,Pf growth 96h
CN(C)CC(=O)Nc1ccc(Oc2ccc(Cl)cc2)cc1,?,-12,-15%,1,?,0%[5.75 µM]
CCCCC1=CC2=CC(=O)C(C)(OC(=O)CC)C(=O)C2=CN1c1ccccc1 (stereo not drawn),/,1,10µM*,-2,/,13µM*
CCOC(=O)C1CCN(C(=O)Cn2nc(CC)n3cccc3c2=O)CC1,/,-2,4%,-5,/,?
Cc1cccc(N2CCN(C(=O)C3CCC(=O)N(Cc4ccccc4F)C3)CC2)c1C (stereo not drawn),14%,9,9.3µM*,15*,?,10µM*
O=C(N/N=C/c1ccc(Cl)cc1)c1cc(-c2cccnc2)nc2ccccc12,?,-4,?,10,11%,?
COc1cccc(NC(=O)/C=C/c2ccco2)c1,?,140*,306%,52*,-19%,258%
O=C(CN1C(=O)C2C3C=CC(C3)C2C1=O)NCCc1ccccc1 (stereo not drawn),?,10,21%,15*,2%,37%
CC(NC(=O)Nc1ccc([N+](=O)[O-])cc1)C(c1ccccc1)N1CCOCC1 (stereo not drawn),?,3,?,11,6%,?
Cc1ccc(C)c(NC(=O)N2CCCCCC2)c1,/,9,37%,10,/,?
O=C1CC(SCCc2nc3ccccc3[nH]2)C(=O)N1c1ccc(Cl)cc1 (stereo not drawn),2%,-5,-10%,-1,-9%,68%
COc1ccc(/C=N/n2nnnc2N)c(OC)c1,?,28*,59%,23*,26%[46.1 µM],92%
O=C(Cn1nnc(-c2cccs2)n1)NCc1ccccc1,22%,16,1%,21,-11%,5%
CC(NC(=O)C1CCC(C(C)(C)C)CC1)C(c1ccccc1)N1CCOCC1 (stereo not drawn),?,-2,?,-1,-5%[46.1 µM],10µM*
COc1ccc(C2CC(O)(c3ccccc3)Oc3cc(OC)ccc32)cc1 (stereo not drawn),/,28,12µM*,20,/,?
CC(=O)Nc1cccc(/C(C)=N/NC(=O)c2ccc(O)cc2)c1,-5%[46.1 µM],52,21%,31*,9%[46.1 µM],34%
O=C(O)CC(NC(=O)C1c2ccccc2Oc2ccccc21)c1ccc(Cl)cc1 (stereo not drawn),/,5,20%,14,/,i
CC(C)(C)c1ccc(C(=O)Nc2nonc2-c2nc3ccccc3[nH]2)cc1,-7%,-3,3%,-2,3%,10%[5.75 µM]
CCN1CCN(S(=O)(=O)c2ccc(Cl)c(C(=O)N(C)C(c3ccccc3)c3ccccc3)c2)CC1,?,/,9.3µM*,/,?,13µM*
CN(C)N=Nc1ccc(S(N)(=O)=O)cc1,2%[46.1 µM],-6,35%,-4,15%[46.1 µM],57%
CCN1C(=O)/C(=C\c2ccc([N+](=O)[O-])s2)C(=O)NC1=S,/,23,-6%,-1,/,?
O=C(CC1C(=O)NCCN1Cc1ccccc1F)NC1CCCCCC1 (stereo not drawn),/,-30,-7%,4,/,?
O=C1CC(c2cccs2)CC2=C1C(c1ccccc1)n1ncnc1N2 (stereo not drawn),2%,-12,8%,-2,8%,/
O=C(Cn1nc(C(F)(F)F)c2c1CCC2)NC1CCCCC1,-3%,-18,-7%,-1,13%,?
COCCN(CC(=O)Nc1cccc(C)c1C)C(=O)c1cc(-c2cccs2)nn1-c1ccccc1,/,/,?,/,/,-15%
COc1ccc(/C=N/NC(=O)c2ccn[nH]2)cc1CSc1ccccn1,/,75*,83%,65*,/,46%
SMILES,MARV entry inh,Shiga toxin inh,Pf growth 48h,Cycloheximide cs,LASV entry inh,Pf growth 96h
Cc1ccc(CNC(=O)C2CCC(=O)N(CCc3ccccc3)C2)s1 (stereo not drawn),/,34,?,54*,/,?
Cc1ccc(N(Cc2ccco2)C(=O)c2cccc(S(=O)(=O)N(C)C)c2)cc1,-20%,-2,?,8,?,-17%
O=C(NNS(=O)(=O)c1ccc(F)cc1)c1ccc(O)cc1,/,-10,-5%,-1,/,10µM*
O=C(CCNC(=O)c1ccco1)NCCc1c[nH]c2ccccc12,0%,/,/,/,-30%,/
CCCCC1C2C(=O)N(c3ccccc3)C(=O)C2ON1c1ccccc1 (stereo not drawn),/,9,26%,-1,/,-31%
C/C(=N\NC(=O)c1csc2ccccc12)c1ccc(O)cc1,?,32,-12%,18*,-1%,/

# Screening results deposited in PubChem by National Center for Advancing Translational Sciences (NCATS).
